In the library only some 18% were active in any assay of this set; here they are far more common.
Six1-Eya2 inh: blocks human Six1 binding to Eya2 | Q15475+O00167 | AlphaScreen GST-Six1/His-Eya2 binding, biochemical; stronger effect = lower value | activity change, % (no concentration beside the values) | actives 0.56% (n = 360,000); in the data active = activity change below about -65%; inconclusive = mostly about -30% to -63%
Target sequence (O00167 whole entry, looked up): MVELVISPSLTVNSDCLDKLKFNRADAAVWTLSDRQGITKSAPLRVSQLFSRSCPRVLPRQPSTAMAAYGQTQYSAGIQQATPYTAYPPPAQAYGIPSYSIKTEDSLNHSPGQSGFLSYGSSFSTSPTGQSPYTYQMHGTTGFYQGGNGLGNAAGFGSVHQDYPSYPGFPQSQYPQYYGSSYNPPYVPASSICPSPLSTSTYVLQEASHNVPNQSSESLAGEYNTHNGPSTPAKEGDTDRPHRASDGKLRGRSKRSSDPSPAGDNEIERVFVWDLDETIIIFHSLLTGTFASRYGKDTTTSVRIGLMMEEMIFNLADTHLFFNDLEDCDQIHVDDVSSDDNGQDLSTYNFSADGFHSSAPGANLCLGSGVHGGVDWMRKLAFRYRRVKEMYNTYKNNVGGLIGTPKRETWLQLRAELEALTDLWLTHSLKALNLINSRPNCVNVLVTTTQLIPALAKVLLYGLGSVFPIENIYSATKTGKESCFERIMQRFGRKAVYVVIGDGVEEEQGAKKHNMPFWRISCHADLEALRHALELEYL
Target sequence (Q15475 whole entry, looked up): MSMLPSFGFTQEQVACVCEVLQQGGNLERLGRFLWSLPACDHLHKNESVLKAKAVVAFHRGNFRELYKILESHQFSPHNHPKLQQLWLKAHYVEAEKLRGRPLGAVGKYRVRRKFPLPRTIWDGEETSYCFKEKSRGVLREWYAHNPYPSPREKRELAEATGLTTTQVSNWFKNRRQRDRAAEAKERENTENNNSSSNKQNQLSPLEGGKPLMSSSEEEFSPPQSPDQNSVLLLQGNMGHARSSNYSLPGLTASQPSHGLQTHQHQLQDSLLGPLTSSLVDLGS
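AlphaScreen with GST-Six1 and His-Eya2 (5X mix: 250 nM and 500 nM), glutathione donor and nickel acceptor beads; buffer 50 mM Tris pH 8.0, 300 mM NaCl, 1 mM TCEP; 1 h at 37 C in the dark.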
TDP1 inh: TDP1 (human) enzyme inhibition; Q9NUW8; recombinant TDP1, AlphaScreen DNA substrate cleavage; Potency, µM (doses to about 130 µM), without a hit: at the top dose activity change, negative = inhibition, hits mostly inhibitors; actives 0.28% (n = 350,000); AID 485290; note: potency is the fitted concentration of half-maximal effect; nearly all actives have a fitted effect of over 40% in size
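AlphaScreen read-out: signal falls as enzyme removes the 3' tyrosine-FITC from a 5'-biotinylated DNA oligo (15 nM, 5 min, RT). Enzyme was E. coli-made recombinant Tdp1 at 1 nM, exposed to compound for 15 min beforehand; beads 10 ug/ml, 10 min.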
CtBP-E1A blk: inhibitors of CtBP/E1A interaction; AlphaScreen GST-E1A/His-CtBP binding, 1536-well; stronger effect = lower value; activity change, % (concentration not given with the values); actives 0.49% (n = 340,000); AID 651724; in the data active = activity change below about -65%; inconclusive = mostly about -30% to -63%
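Homogeneous bead-based format: GST-tagged E1A captured on glutathione donor beads, His-tagged CtBP on nickel acceptor beads; compounds precede bead addition by 2 h at 37 °C.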
TDP1 cell CPT: growth inhibition of DT40 Tdp1-/-;hTDP1 cells with camptothecin (screen for TDP1 inhibitors); chicken DT40 Tdp1-/-;hTDP1 cells + 20 nM CPT, ATP luminescence, 48 h; Potency, µM (titrated, usually from 46.2 µM), for the others: at the top dose activity change, negative = growth inhibition, hits mostly inhibitors; actives 12% (n = 420,000); AID 686979; note: potency is the fitted concentration of half-maximal effect; nearly all actives have a fitted effect of over 55% in size
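Cell growth measured by CellTiter-Glo luminescence after a minimum 48 h, 37 C compound exposure with 20 nM CPT in Tdp1-knockout DT40 cells stably expressing hTDP1, seeded 400/well; qHTS titration format.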
TDP1 cell noCPT: qHTS for Inhibitors of human tyrosyl-DNA phosphodiesterase 1 (TDP1): qHTS in cells in absence of CPT. DT40 Tdp1-/- hTDP1 cells, no CPT, ATP luminescence, 48 h. Potency, µM (doses to about 46.2 µM), inactives show at the top dose activity change, negative = growth inhibition, usual class: inhibitors. actives 15% (n = 420,000); note: potency is the fitted concentration of half-maximal effect; nearly all actives have a fitted effect of over 55% in size
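Luminescent ATP content (CellTiter-Glo) served as the growth readout. Knockout chicken DT40 cells expressing human TDP1 were exposed to compounds without camptothecin for a minimum 48 hr at 37 °C.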
IL-1B inflam inh: inhibitors of inflammasome signaling (IL-1 beta secretion); THP-1 LPS/ATP IL-1B secretion, AlphaLISA, 16 h; stronger effect = lower value; activity change, % at 57.5 µM; actives 4.7% (n = 360,000); AID 743279; in the data active = activity change below about -50%; inconclusive = mostly about -30% to -49%
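THP-1 cells pretreated 1 hr with compounds (up to 57.5 uM final), then stimulated with LPS (250 ng/mL final) plus ATP (1.25 mM final); secreted IL-1B measured by AlphaLISA after 16 hr, decreased signal indicating inhibition.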
* marks the source's active call; other numbers are inactive results; ? = inconclusive; · = no result shown; [ ] = another dose, or the depositor's remark. Unless noted, calls come from the whole dose curve; as a rule, active = well fitted curve in the direction sought with a large enough effect; inconclusive = small, poorly fitted or top-dose-only effect, or another doubt; inactive = no such curve, though single readings can be large; an effect the other way counts as inactive or inconclusive. % is set by controls: 0 for no effect and ±100 for the full control effect.

SMILES	Six1-Eya2 inh	TDP1 inh	CtBP-E1A blk	TDP1 cell CPT	TDP1 cell noCPT	IL-1B inflam inh
Cc1cc(C)c(NC(=O)CSc2nnc(SCC(=O)Nc3c(C)cc(C)cc3C)n2N)c(C)c1	1	3%	-1	15µM*	?	1
CC1CCCCC12NC(=O)N(CC(=O)Nc1ccccc1N1CCOCC1)C2=O (centres undefined)	17	-5%	-12	3%	-10%	12
COCCNC(=O)C1CCN(C(=O)c2cc3sccc3n2Cc2ccc(F)cc2)CC1	6	0%	1	?	?	52
CC(C)CC(COCc1ccc([N+](=O)[O-])cc1)N1CCN(C(=O)c2ccc(C(F)(F)F)cc2)CCC1=O (centres undefined)	-8	-7%	-5	18µM*	?	?
CCc1ccc(NC(=O)CN(C(=O)N2CCN(CC)CC2)S(=O)(=O)c2ccc(C)cc2)cc1	4	·	-5	1%	-3%	-55*
CC(=O)N1CCC2(CC1)C/C(=N\NC(=S)Nc1ccc(C)cc1)c1cc(O)ccc1O2	-15	10%	-13	15µM*	?	-29
COc1ccc(N(CC(=O)Nc2ccc(C)cn2)S(=O)(=O)c2c(C)nn(C)c2C)cc1	-4	5%	4	?	-26%	21
Cc1ccc(OCCn2cc(/C=C(\C#N)C(=O)NCC3CCCO3)c3ccccc32)cc1 (centres undefined)	-3	0%	-8	13µM*	10µM*	-13
CCOC(=O)C1=C(C)NC(SCC(=O)O)=NC1c1ccccc1 (centres undefined)	-2	-2%	-2	-8%	-27%	11
CCCN1C(=O)S/C(=C\c2ccc(N3CCOCC3)o2)C1=O	5	?	-6	?	21µM*	-98*
c1ccc(-c2csc3ncnc(N4CCN(Cc5ccc6c(c5)OCO6)CC4)c23)cc1	-2	·	·	16µM*	7.3µM*	10
COc1cccc(C(=O)N2CCC(C(=O)N3CCN(C)CC3)CC2)c1	-6	5%	-4	4%	-10%	-2
Cn1c(=O)c2c(-c3ccccc3)n(Cc3cccnc3)cc2n(C)c1=O	1	4%	3	-5%	8%	30
CC(C)(C)OC(=O)N1C=CCC1CN1C(=O)COCC1=O (centres undefined)	·	3%	·	·	·	·
CCCC(=O)NC(c1ccc(C(C)C)cc1)c1ccc2cccnc2c1O (centres undefined)	?	·	-65*	5.2µM*	2.3µM*	146
O=C(COc1ccccc1)N1CCN(c2ncnc3c2cnn3-c2ccccc2)CC1	-29	7%	-12	?	?	-10
Cc1ccc(NC(=O)c2cc3c(s2)CCC3)cc1S(=O)(=O)N1CCOCC1	-3	0%	3	?	?	?
COc1ccc(N(Cc2cc3cccc(C)c3[nH]c2=O)S(=O)(=O)c2ccc(Cl)cc2)cc1	1	5%	·	?	23µM*	4
CCCCCN=c1ccn(Cc2ccccc2)c2ccccc12	·	6%	·	2.7µM*	2.1µM*	·
Cc1ccc(NC(=O)C(Cc2ccccc2)n2cccc2)cc1 (centres undefined)	-16	4%	-11	?	23µM*	?
CCCCCCCCNC(=O)/C(C#N)=C/c1ccccc1[N+](=O)[O-]	3	2%	-3	?	?	?
CCN1CCc2c(sc(-n3cccc3)c2C(C)NC(=O)Nc2ccc(Br)cc2)C1 (centres undefined)	·	11%	·	16µM*	13µM*	·
Cc1ccccc1NC(=O)Cn1c(=O)n(CCC(=O)N2CCc3ccccc3C2)c(=O)c2ccccc21	·	6%	·	16µM*	15µM*	·
CN1CCN(S(=O)(=O)c2cccc(C(=O)Nc3ccccc3N3CCCCC3)c2)CC1	0	·	9	?	?	-13
CCOc1ccccc1NC(=S)N1CCN(c2ccccc2F)CC1	-7	·	-5	?	21µM*	-8
SMILES	Six1-Eya2 inh	TDP1 inh	CtBP-E1A blk	TDP1 cell CPT	TDP1 cell noCPT	IL-1B inflam inh
CC(C)CC(=O)N1CCC(O)(CS(=O)(=O)Cc2ccc(Cl)cc2)CC1	5	2%	-6	-29%	-1%	-1
COc1ccc(/C=N/NC(=O)Cn2nc(C)c([N+](=O)[O-])c2C)cc1	-7	5%	-1	12µM*	?	0
COc1ccc(N(CC(=O)Nc2cc(Cl)ccc2C)S(=O)(=O)c2c(C)noc2C)cc1	0	0%	·	2.9µM*	3.7µM*	32
O=c1c2ccccc2nc2n1C(CSCc1ccc(Cl)cc1Cl)CS2 (centres undefined)	2	-4%	14	9.2µM*	6.5µM*	?
O=C(CSc1nnnn1C1CCCC1)Nc1cccc(NC(=O)c2ccco2)c1	-2	2%	11	-29%	?	-3
CCCCn1c(N)c(N(CCOC)C(=O)CSCc2ccc(Cl)c(Cl)c2)c(=O)[nH]c1=O	5	-10%[0.505 µM]	-13	-26%	?	-13
CCn1c(Cc2ccccc2)nnc1SCC(=O)OC(C)C	6	1%	-2	2%	-9%	9
CC1CCCN(C2=NC(=O)/C(=C/c3cn(-c4ccccc4)nc3-c3cccc(S(=O)(=O)N(C)C)c3)S2)C1 (centres undefined)	2	5%	6	16µM*	12µM*	-17
COc1cc(NC(=O)CCn2c(-c3ccccc3)cc(C(C)=O)c2C)cc(OC)c1	·	9%	·	?	13µM*	·
CCSc1ccccc1C(=O)N1CCN(c2nc3ccccc3s2)CC1	·	3%	·	?	15µM*	·
CCN(c1cc(C)cc(C)c1)S(=O)(=O)c1nnc(NC(=O)C2CCCCC2)s1	·	4%	·	21µM*	12µM*	·
CC(C)(C)c1nc(Sc2ncccc2[N+](=O)[O-])n[nH]1	-4	0%	5	?	2%	-14
COC(=O)c1ccc(/C=C/c2ccc3cccc(OC)c3n2)cc1	58	-2%	45	?	?	-4
OC1CCCN(CC(O)COc2ccc(-c3ccccc3)cc2)C1 (centres undefined)	11	·	1	?	23µM*	-26
CCOC1=C2[C@H](c3ccccc3)N(S(=O)(=O)c3ccc(C)cc3)C(C(C)(C)C)[C@H]2C(C#N)(C#N)C(C#N)(C#N)C1 (some centres undefined)	-15	·	5	2.1µM*	2.1µM*	-64*
CCOc1cc(/C=C/C(=O)c2ccc(O)cc2)ccc1OCC(=O)N(C)C	12	1%	-6	?	?	-103*
CC1CC(C)CN(C(=S)NC2CCCCC2)C1 (centres undefined)	8	3%	6	?	26µM*	14
